Experimental data as given in PubChem BioAssay AID1490 (National Center for Advancing Translational Sciences (NCATS), 2009).
Values joined by “and” are separate entries in the source; they are usually repeats but may differ in a detail not shown here. Identical values can stand only once. Among all 310,000 compounds or so, about 11,000 (3.5%) were called active. Inconclusive results (about 4%) are left out. For the sample, actives were picked, then their nearest neighbours and some compounds at random. Unmarked numbers belong to inactive results. Calls follow the shape of the dose curve; as a rule, active = well fitted inhibition curve with a large enough effect; inconclusive = small, poorly fitted or top-dose-only effect, or another doubt; inactive = no such curve, though single readings can be large or run the other way.

Molecular target: 4'-phosphopantetheinyl transferase ffp (Bacillus subtilis) (UniProt Q9F4F7)
Assay: qHTS Assay for Inhibitors of Bacillus subtilis Sfp phosphopantetheinyl transferase (PPTase);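 also: the enzyme is Sfp with the accession as filed and its product quenches rhodamine fluorescence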;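 as to largest response in the series, negative = inhibition: 0% = enzyme reaction without inhibitor and -100% = no enzyme wells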
Settings: Biochemical Sfp PPTase activity
In short: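 After 15 min at room temperature with compound, 15 nM Sfp received 5 uM rhodamine-CoA plus 12.5 uM BHQ-2-ybbR (50 mM Hepes pH 7.6, 10 mM MgCl2). Rate came from the fluorescence difference over 30 min, ex 525/em 598 nm.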
Potency is read from the fitted curve at half-maximal effect.

SMILES	largest response in the series, negative = inhibition	Potency
S=c1[nH]nc(NCCc2ccccc2)s1		22.4 µM (active)
CCOc1ccc(CCNC(=O)Nc2ccccc2)cc1OCC	11.9%	
O=C(NCCc1ccccc1)C(=O)NCC1OCCN1S(=O)(=O)c1cccs1 (configuration not stated)	15%	
Cc1ccc2nc(-c3ccc(Br)cc3)cn2c1	17%	
CC(=O)c1ccc(-c2ccc(Cn3c(C)nc4cc(N)c(C)nc43)cc2)cc1	5.24%	
CCC(c1nnnn1Cc1ccccc1)N(Cc1cc2cc(OC)ccc2[nH]c1=O)CC1CCCO1 (configuration not stated)	-86%	
O=C(N/N=C/c1ccc2c(c1)OCO2)C(=O)N1CCCC1	24.9%	
N#Cc1ccccc1CN1C(=O)S/C(=C/c2cccn2-c2cccc(C(=O)O)c2)C1=O	-18.1%	
Cc1ccc(S(=O)(=O)N(CC(O)CN2C(=O)NC(C)(C)C2=O)c2cccc([N+](=O)[O-])c2)cc1 (configuration not stated)	5.58%	
COC(=O)NNC1=CC(=O)CC(C)(C)C1	-3.96%	
Cc1noc(NS(=O)(=O)c2ccc(NC(=O)c3oc4ccc(F)cc4c3C)cc2)c1C	14.6%	
COc1ccc2c(C(=O)c3ccc(C)cc3)n(CCC(N)=O)[n+]([O-])c2c1	-4.94%	
Cc1oc2cc3oc(=O)ccc3cc2c1C	6.39%	
Clc1cccc(CN2COc3c(cc(Cl)c4cccnc34)C2)c1	-2.55%	
C=CCOc1ccc(/C=C2\SC(=S)N(CCC(=O)O)C2=O)cc1	6.13%	
Cc1cc(=O)[nH]c(S)c1C#N		2.24 µM (active)
CCOC(=O)Cc1csc(NC(=O)CSc2nc(C)cc(=O)[nH]2)n1		17.8 µM (active)
O=C(NCc1ccco1)c1ccc([N+](=O)[O-])cc1Cl	22.8%	
CCOC(=O)C1=C(c2ccccc2)NC(=O)NC1c1cc(OCC)c(O)c([N+](=O)[O-])c1 (configuration not stated)	10.9%	

SMILES	largest response in the series, negative = inhibition	Potency
CC(C)[C@@H](OCc1ccccc1)[C@H](C)/C=N\OC[C@@H](C)[C@H](OCc1ccccc1)C(C)C	6.88%	
Cc1ccc(-n2c(SCC(=O)NCCC3=CCCCC3)nc3n[nH]c(C)c3c2=N)cc1Cl	14.5%	
CN(Cc1ccco1)c1ncncc1-c1ccoc1		79.4 µM (active)
N#Cc1c(-c2ccc(Cl)cc2)c2c([nH]c1=S)CCCC2	-5.85%	
Cc1ccc2c(c1)N(CC(=O)NCC1CCCO1)C(=O)CO2 (configuration not stated)	20.7%	
CCOC(=O)N1CCC(NC(=O)c2ccc3nc(N4CCOCC4)sc3c2)CC1	6.95%	
O=C(Cc1cccs1)NCc1cccc(C(F)(F)F)c1	6.74%	
COc1cc(C(=O)N[C@@H](C)C(=O)NCc2ccco2)cc(OC)c1OC	8.28%	
O=C(Nc1cccc(C(F)(F)F)c1)c1cc(Br)cc(Br)c1O	-10.2%	
COc1ccccc1NC(=O)C(C)OC(=O)CC1CCCC1 (configuration not stated)	16.2%	
Cc1ccc(C(CNC(=O)Nc2ccccc2)N2CCN(C)CC2)cc1 (configuration not stated)	6.82%	
CC1=CCC2C(=O)N(c3cccc(C(=O)NC(C)c4ccccc4)c3)C(=O)C2C1 (configuration not stated)	5.16%	
COc1ccc(OCC(=O)Nc2nnc(-c3ccco3)s2)cc1	-15%	
Oc1ccc(/C=N/Nc2ccc(C(F)(F)F)cn2)cc1O		28.2 µM (active)
CN(C)S(=O)(=O)c1ccc(N2CCCC2)c(C(=O)Nc2cccc(F)c2)c1	-1.67%	
COc1ccc(CNC(=O)C2CCN(S(=O)(=O)c3ccc(SC)cc3)CC2)cc1	8.97%	
COc1cccc(CC(=O)N2CCc3nc(COc4ccccc4)c4c(c3C2)CO[C@@H](C)C4)c1	-1.37%	
O=C(N=C1SC2CS(=O)(=O)CC2N1c1cc(Cl)ccc1Cl)C1CC1 (configuration not stated)	8.66%	
O=C(NNC(=S)NCCCN1CCOCC1)c1ccncc1		28.2 µM (active)

SMILES	largest response in the series, negative = inhibition	Potency
CC(C)C(=O)N1CC(=O)Nc2ccc(F)cc2C1c1ccc(F)cc1 (configuration not stated)	17.9%	
O=[N+]([O-])c1ccc(N(CCO)Cc2ccccc2)c([N+](=O)[O-])c1	3.62%	
Cc1ccc(C2Nc3cccc4cccc(c34)N2)cc1	-26.1%	
Brc1ccc(-c2csc(N/N=C/c3ccc4c(c3)OCO4)n2)cc1		2.82 µM (active)
Cc1[nH]c2ccc(C(=O)N3CCN(C)CC3)cc2c1C	9.64%	
O=C(NC(Cc1c[nH]c2ccccc12)C(=O)O)/C(=C/c1ccco1)NC(=O)c1ccccc1 (configuration not stated)		44.7 µM (active)
CCC(c1nnnn1Cc1ccco1)N(CCc1ccccc1)Cc1cc2cccc(C)c2[nH]c1=O (configuration not stated)		25.1 µM (active)
Nn1c(SCC(=O)Nc2nccs2)nncc1=O		22.4 µM (active)
COc1cccc(/C=C2\C=C(c3ccc(C)cc3)OC2=O)c1OC(C)=O	-6.33%	
Cc1cccc(C(=O)NNC(=O)c2cccc([N+](=O)[O-])c2)c1	12.7%	
CC(=O)Nc1cccc(NC(=O)CSc2nccn2Cc2ccc(F)cc2)c1	11.3%	
COc1cccc2cc(-c3cc(=O)oc4cc(C)c(O)cc34)oc12	-19.1%	
O=C1COc2ccc(S(=O)(=O)NCCc3ccc(Cl)cc3)cc2N1	13.2%	
COc1ccc(C2CC(c3ccc([N+](=O)[O-])cc3)=NN2C(C)=O)cc1 (configuration not stated)	0.697%	
CCS(=O)(=O)Nc1ccc(C(=O)NCCSc2ccccc2)cc1	22%	
Cc1ccc(/C=C(\C#N)C(=O)Nc2cccc3ncccc23)o1		8.91 µM (active)
CCn1c(CC(=O)Nc2ccccc2C)nnc1SCC(=O)NC1=NCCS1	7.23%	
Cc1ccc(S/C(=N\S(=O)(=O)c2ccc(Cl)cc2)c2ccccc2)cc1		56.2 µM (active)
CCN(CC)CCC(c1ccc2c(c1)OCO2)c1c(OC)cc(OC)c2c(-c3ccccc3)cc(=O)oc12 (configuration not stated)	-27% and -23.4%	
